Some of the results follow. No count for the full screen is at hand.
Target: furin, P09958
Experiment: furin cleavage Z-score vs untreated control; higher = more cleavage, active = 3.5 or more, inactive = 1 or less, 8 variable residues between constant flanks
Procedure: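 Multiplexed peptide-cDNA fusion cleavage assay. 8-mer variable peptides flanked by constant Cys-Ala (N-term) and Ala-Gly-Asn-Ala-Ser-Ala-Ser-Ala (C-term) and conjugated to a cDNA oligonucleotide were bead-immobilised via the N-terminus. They were treated with purified furin at a 1:10 enzyme:substrate ratio in 50 mM HEPES pH 7.5, 1 mM CaCl2, 100 mM NaCl for 7.5, 15 or 30 min. Released cDNA was counted by next-generation sequencing, and log counts versus no-furin controls were lowess-adjusted and converted to robust Z-scores.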

Sequence of furin, P09958 (P09958 whole entry): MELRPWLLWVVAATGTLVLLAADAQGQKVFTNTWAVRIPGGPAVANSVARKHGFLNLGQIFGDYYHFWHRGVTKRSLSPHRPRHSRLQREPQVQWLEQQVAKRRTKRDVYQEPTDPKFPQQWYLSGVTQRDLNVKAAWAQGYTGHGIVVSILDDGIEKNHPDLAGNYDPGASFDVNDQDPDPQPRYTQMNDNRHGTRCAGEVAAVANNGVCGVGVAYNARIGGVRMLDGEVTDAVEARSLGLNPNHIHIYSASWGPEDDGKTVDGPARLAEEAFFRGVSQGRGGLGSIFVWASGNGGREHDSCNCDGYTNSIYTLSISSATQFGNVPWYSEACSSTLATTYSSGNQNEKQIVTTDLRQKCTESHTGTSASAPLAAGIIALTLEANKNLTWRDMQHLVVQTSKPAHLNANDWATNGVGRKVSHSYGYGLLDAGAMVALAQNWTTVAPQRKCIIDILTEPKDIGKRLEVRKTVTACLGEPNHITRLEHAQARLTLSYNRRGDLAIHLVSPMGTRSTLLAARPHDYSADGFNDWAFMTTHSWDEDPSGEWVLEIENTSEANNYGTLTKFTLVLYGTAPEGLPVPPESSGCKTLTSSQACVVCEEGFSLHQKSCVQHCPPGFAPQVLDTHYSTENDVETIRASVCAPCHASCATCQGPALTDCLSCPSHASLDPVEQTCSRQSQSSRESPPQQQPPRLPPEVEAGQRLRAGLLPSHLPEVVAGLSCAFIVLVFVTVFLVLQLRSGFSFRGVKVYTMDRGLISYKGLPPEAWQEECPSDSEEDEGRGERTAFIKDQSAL

Sequence | furin cleavage Z-score (7.5 min) | furin cleavage Z-score (15 min) | furin cleavage Z-score (30 min)
CARHLIFCHSAGNASASA [HC855] | -0.853 (inactive) | 0.266 (inactive) | 0.481 (inactive)
CARMWRKTRSAGNASASA [FS-955] | 13.5 (active) | 13.7 (active) | 10.7 (active)
CADSGRAYLPAGNASASA [FS-2629] | -0.794 (inactive) | -0.681 (inactive) | -1.79 (inactive)
CADSGRKTRSAGNASASA [FS-760] | 9.82 (active) | 12.7 (active) | 9.11 (active)
CARFWRKTRSAGNASASA [FS-1396] | 13 (active) | 13.8 (active) | 10.1 (active)
CARHMRMTRSAGNASASA [FS-857] | 13.4 (active) | 13.6 (active) | 9.7 (active)
CARIVGPRTCAGNASASA [HC1183] | 0.967 (inactive) | -0.921 (inactive) | -0.233 (inactive)
CAYVPCHRPSAGNASASA [HC2309] | 1.57 | -0.807 (inactive) | 0.069 (inactive)
CAPQAILDMIAGNASASA [HC331] | -0.162 (inactive) | -2.41 (inactive) | -1.52 (inactive)
CAKWVPGAVYAGNASASA [HC551] | -1.17 (inactive) | -1.76 (inactive) | -0.384 (inactive)
CAMEESSQHLAGNASASA [HC15] | 0.403 (inactive) | 2.52 | 1.06
CADQEVVTSTAGNASASA [HC2302] | -0.902 (inactive) | -1.54 (inactive) | -1.12 (inactive)
CAFQARLTRSAGNASASA [FS-158] | 10.8 (active) | 11.5 (active) | 9.98 (active)
CARMWRKNRSAGNASASA [FS-954] | 7.39 (active) | 10 (active) | 7.6 (active)
CAMPECSQHLAGNASASA [HC1699] | -0.692 (inactive) | -0.28 (inactive) | -0.904 (inactive)
CADQDLVGWPAGNASASA [HC713] | -0.0765 (inactive) | -0.565 (inactive) | 0.238 (inactive)
CARDKRALKQAGNASASA [FS-1690] | 5.74 (active) | 8.75 (active) | 8.98 (active)
CARTKRELENAGNASASA [FS-1935] | 14.2 (active) | 14.2 (active) | 11.6 (active)

Sequence | furin cleavage Z-score (7.5 min) | furin cleavage Z-score (15 min) | furin cleavage Z-score (30 min)
CARSKKDFEAAGNASASA [FS-2458] | 0.38 (inactive) | -0.117 (inactive) | -0.363 (inactive)
CARSKRAAPAAGNASASA [FS-2603] | 11.1 (active) | 9.91 (active) | 8.19 (active)
CAITRVESENAGNASASA [HC1281] | -1.51 (inactive) | -1.29 (inactive) | 0.308 (inactive)
CAQAEAALENAGNASASA [HC532] | 0.288 (inactive) | -0.4 (inactive) | -1.4 (inactive)
CARSKRALKQAGNASASA [FS-2604] | 8.45 (active) | 11.8 (active) | 8.31 (active)
CAMEECGQHLAGNASASA [HC22] | 0.622 (inactive) | 0.186 (inactive) | 1.5
CARAAICGKYAGNASASA [HC1629] | -0.897 (inactive) | -0.988 (inactive) | -0.655 (inactive)
CARSKRRKYVAGNASASA [FS-3170] | -1.22 (inactive) | -0.271 (inactive) | 0.492 (inactive)
CARSKRREMQAGNASASA [FS-3207] | 0.975 (inactive) | 0.582 (inactive) | 0.62 (inactive)
CARDKRWVKYAGNASASA [FS-2652] | 0.63 (inactive) | 2.15 | 6.84 (active)
CARDKRSALQAGNASASA [FS-1945] | 8.56 (active) | 10.4 (active) | 8.42 (active)
CARDKKSLLQAGNASASA [FS-2133] | 0.497 (inactive) | 0.302 (inactive) | -0.611 (inactive)
CARSYRYALQAGNASASA [FS-3101] | 2.16 | -0.873 (inactive) | -0.277 (inactive)
CARSKRKKEVAGNASASA [FS-2304] | 1.21 | -0.317 (inactive) | -0.337 (inactive)
CARSKRAQTQAGNASASA [FS-2807] | 3.83 (active) | 4.65 (active) | 3.76 (active)
CARSKRASYVAGNASASA [FS-2808] | 5.25 (active) | 9.12 (active) | 8.21 (active)
CARDKRLAYSAGNASASA [FS-3217] | -0.235 (inactive) | -0.255 (inactive) | 0.271 (inactive)
